Hit rate of the full screen: of about 2,500 compounds, about 2,100 (84%) were called active. So high a share suggests a set chosen from earlier hits. These entries were drawn from the full list. Results with a measured potency or affinity are listed apart. Values without a mark were called inactive.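 The calls were made as follows: active = toxic compounds, whose cell viability fell below 70% of untreated control cells; inactive = the rest.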

Experimental findings from PubChem BioAssay AID2410 (Southern Research Specialized Biocontainment Screening …, 2010) are described below.

The test is described as follows: HEp-2 cell cytotoxicity, dose response, cytotoxicity control for RSV inhibitor project, HTS (AID 2410).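 Also: cells exposed to compound for six days before readout; 100% = median signal of untreated cell control wells on each plate.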 To be noted: HEp-2 viability, luminescence, cytotoxicity counter-screen; series mostly up to 50 µM; viability: at the top concentration. (In general: Counterscreens check selectivity or assay interference.)
As a reminder, the viability is a read-out of living cells in per cent, often relative to untreated cells. In the case of `COCCN(C(=O)CSc1nnc(-c2ccc(C)c(C)c2)o1)c1c(N)n(CC(C)C)c(=O)[nH]c1=O`, the “viability” value is 96.8%.
As for `COc1ccc2[nH]c3c(=S)nc[nH]c3c2c1`, the “viability” value was 94.1%.
With `c1ccc(N2CCN(Cc3nc4ccccc4[nH]3)CC2)nc1`, the “viability” value was 91.6%.
As for `CC(=O)Nc1ccc(NC(=O)C(C)OC(=O)c2ccccc2C(=O)c2ccc(Cl)c([N+](=O)[O-])c2)cc1` (centres undefined), the figure is 96.1%; as for `O=C(OCC(=O)N1CCCC1=O)c1ccc(Cl)cc1[N+](=O)[O-]`, 88.1%; as for `COc1ccc(C(=O)NCC(=O)N/N=C/c2c(C)[nH]c3ccccc23)cc1OC`, 86.3%.
In the case of `COc1cc(O)cc(O)c1C(=O)/C=C/c1ccccc1`, the “viability” value was 74.6%.
For `COc1ccc(C(CNC(=S)NCc2ccccc2)N2CCCC2)cc1` (centres undefined), the “viability” value was 81.7%.
As for `COC(=O)C1=C(C)N(Cc2ccccc2)C(=O)N[C@H]1c1ccc(Br)cc1`, the figure is 73%; as for `CC(=O)Nc1ccc(C(=O)OCc2ccc(Cl)cc2)cc1`, 90.8%; as for `COc1cccc(/C=N/N=C(\N)c2nonc2N)c1O`, 85.2%.
As for `COc1cc(/C=N/N=C(\N)c2nonc2N)cc(OC)c1OC`, the figure is 110%; as for `C/C(N)=C(/C#N)C(=O)COc1ncnc2ccccc12`, 117%; as for `C/C(N)=C(/C#N)C(=O)COc1ncnc2ccc(Br)cc12`, 104%.
As for `C/C(N)=C(/C#N)C(=O)COC(=O)c1cccc(C)c1O`, the figure is 107%; as for `Cc1c(NC(=O)CN2C(=O)NC3(CCCCC3C)C2=O)cccc1[N+](=O)[O-]` (centres undefined), 85.9%.
`Fc1cccc(Nc2nc(-c3ccncc3)nc3ccccc23)c1`: the “viability” value is 88.5%.
Consider `COc1ccc(/C(C)=N/NC(=O)CN(c2ccc(OC)cc2)S(=O)(=O)c2ccccc2)cc1`, for which the “viability” value is 99.9%.
With `Cc1nc2nc(-c3ccccc3)nn2c(C)c1Cl`, the “viability” value is 87%.
As for `O=C(c1cc(-c2ccc(Cl)cc2Cl)on1)N1CCOCC1`, the figure is 94.3%; as for `Cc1ccc(-c2nc(CCN3C(=O)c4ccccc4C3=O)cs2)cc1`, 87.1%; as for `Cc1ccc2c(n1)sc1c(-c3ccc(Br)cc3)c(C#N)c(N)nc12`, 78.3%.
With `Nc1ccc(Br)c2c1C(=O)c1ccccc1C2=O` the figure was 109%; with `COc1ccc(N(C)C(=O)C2CCCN2S(=O)(=O)c2cccc3nsnc23)c(OC)c1` (centres undefined), 90.5%.
With `COc1ccc(NC(=O)c2cccs2)c([N+](=O)[O-])c1` the figure was 97%.
In the case of `COc1ccccc1CNC(=O)C1CCN(S(=O)(=O)c2cccc3nonc23)CC1`, the “viability” value was 96.9%.
For `C/C(NC(=O)c1cccc(F)c1)=C1/C(=O)C[C@@H]2[C@H]1C2(C)C`, the “viability” value was 110%.
As for `C/C(N)=C(/C#N)C(=O)CN1C(=O)NC(Cc2c[nH]c3ccccc23)C1=O` (centres undefined), the figure is 79.4%; as for `O=C(Nc1ccon1)c1sc2ccccc2c1Cl`, 92.8%.
In the case of `CS(=O)(=O)NNC(=O)c1cc2cc3ccccc3nc2s1`, the “viability” value is 95.5%.
As for `O=C(Nc1ccc(Cl)cc1)N1CCc2[nH]c3ccccc3c2C1`, the figure is 83.2%.
As for `CCC(=O)Nc1nc(C)c(-c2csc(Nc3ccccn3)n2)s1`, the figure is 97.5%.
With `Cc1cc(Nc2cccc(F)c2)nc(-c2ccccc2O)n1` the figure was 74.5%; with `Cc1cc(Nc2cccc(Cl)c2)nc(-c2ccccc2O)n1`, 86%; with `CC1CCCN(C(=O)COC(=O)c2ccc3[nH]c4c(c3c2)CCCC4)C1` (centres undefined), 79.3%.
On to `Cc1cccc(C)c1N=Cc1c(O)n(-c2nccs2)c(=O)c2ccccc12`, for which the “viability” value is 70.9%.
As for `COc1ccccc1NCC(=O)Nc1cc(S(=O)(=O)N2CCOCC2)ccc1N1CCOCC1`, the figure is 97.8%; as for `Cc1ccnc(NC(=O)c2cccc(S(=O)(=O)N3CCN(c4ccccc4)CC3)c2)c1`, 86%; as for `O=C(NCc1ccccc1Cl)C1CCN(S(=O)(=O)c2cccc3nonc23)CC1`, 76.8%.
As for `COc1ccc2o/c(=N\O)c(C(=O)Nc3ccccc3OC)cc2c1`, the figure is 86.3%; as for `COc1ccc(C(=O)N/C(=C/c2cccs2)c2nc3ccccc3[nH]2)cc1OC`, 77.7%.
As to `CSc1nc(N2CCOCC2)nc2ccc(C)cc12`, the “viability” value was 94.1%.
As for `O=C1c2ccccc2C(=O)N1CCCCN(C(=O)c1cc2ccccc2oc1=O)c1ccc(Cl)cc1`, the figure is 76.2%; as for `COc1ccccc1CNC(=O)C(NS(=O)(=O)c1cccc2nsnc12)C(C)C` (centres undefined), 110%; as for `CCC(C)n1ncn(-c2ccc(N3CCN(c4ccc(OCC5COC(Cn6cncn6)(c6ccc(Cl)cc6Cl)O5)cc4)CC3)cc2)c1=O` (centres undefined), 102%.
As to `Brc1cnc(N2CCOCC2)nc1N1CCCCC1`, the “viability” value is 72.1%.
As for `CCOc1ccc(CNC(=O)CCCn2nc(CC)n3c(cc4occc43)c2=O)cc1`, the figure is 70.5%.
As to `N#Cc1ccccc1Cn1c(=O)oc2ccccc21`, the “viability” value is 94.8%.
As for `COC(=O)c1ccc(Oc2nc(N3CCCCC3)nc(N3CCOCC3)n2)cc1`, the figure is 90.4%; as for `CCCCNC(=O)CC1N=C2c3ccccc3N=C(SCC(=O)Nc3ccc(OC)cc3)N2C1=O` (centres undefined), 94.3%; as for `O=C(/C=C/c1ccc(O)c(O)c1)OC1C(O)CC(OC(=O)/C=C/c2ccc(O)c(O)c2)(C(=O)O)CC1O` (centres undefined), 84.3%.
As for `N#Cc1ccccc1NC(=O)c1ccc2c(Cl)c3c(nc2c1)CCCC3`, the figure is 96.1%; as for `CC(=O)N1N=C(c2ccc(C)cc2)OC1c1cccnc1` (centres undefined), 87.4%.
With `OCc1cn(-c2ccccc2)nc1-c1ccc(Br)cc1` the figure was 110%; with `COc1ccc(-c2nn(-c3ccccc3)cc2/C=N/O)cc1`, 90.4%; with `O=[N+]([O-])c1ccc(N/N=C/c2ccccc2)cc1`, 106%.
With `CC(Oc1ccc(F)cc1)C(=O)Nc1ccc2ccccc2c1` (centres undefined), the “viability” value was 91.2%.
As for `Cc1c(C)n(C)c2ccc([N+](=O)[O-])cc12`, the figure is 76.4%; as for `O=c1c2sccc2n(Cc2cc(=O)n3ccccc3n2)c(=O)n1-c1ccccc1`, 107%.
As for `CCN(Cc1nc2ccccc2c(=O)[nH]1)C(=O)c1cc(C2CC2)nn1-c1ccccc1`, the figure is 75.5%; as for `CN(Cc1nc2ccccc2c(=O)[nH]1)C(=O)c1cc(C2CC2)nn1-c1ccccc1`, 74.9%; as for `COc1ccccc1/C=C/C(=O)NCC(=O)N/N=C(/C)c1ccc(Cl)cc1`, 74.3%.
With `Cc1nn2c(-c3ccc(F)cc3)ccnc2c1Br` the figure was 99.9%; with `CC(=O)c1sc(-c2ccccc2Cl)nc1C`, 92.1%; with `O=C(Nc1ccon1)c1ccc(N2CCCCC2)c([N+](=O)[O-])c1`, 73%.
Consider `c1csc(-c2nc3c4ccccc4c4ccccc4c3[nH]2)c1`, for which the “viability” value is 75%.
As for `Cc1c(SCCO)c(=O)[nH]c2cc3c(cc12)OCO3`, the figure is 84%; as for `O=C(/C=C/c1ccc(O)c(O)c1)O[C@@H]1C[C@](O)(C(=O)O)C[C@@H](O)[C@H]1O`, 93.9%; as for `COc1ccc2cc(CN(CCc3ccccc3)Cc3nnnn3Cc3ccco3)c(=O)[nH]c2c1`, 82.5%.
For `CCOC(=O)c1c(C)[nH]c(C(=O)COC(=O)C2(C)CC2(Cl)Cl)c1C` (centres undefined), the “viability” value was 79.6%.
With `O=c1nc(Nc2ccc(OCc3ccccc3)cc2)sc2ncccc12` the figure was 73.7%.
As to `Cc1csc(N(C)C(=O)CSc2nnc(COc3ccccc3C)o2)n1`, the “viability” value was 97.9%.
As to `COC(=O)c1ccc(NC2c3ncccc3C(=O)N2Cc2cccs2)cc1` (centres undefined), the “viability” value was 88.2%.
As for `Cc1[nH]c2ccccc2c1C(=O)CSc1ccccn1`, the figure is 91.8%; as for `CSc1nc2ccc(Nc3nc(N4CCOCC4)nc(N4CCOCC4)n3)cc2s1`, 82.1%; as for `Cc1ccc(Nc2nc(N3CCOCC3)nc(N3CCOCC3)n2)cc1Cl`, 107%.
With `O=C(c1ccccc1Cl)N1CCN(c2ccccn2)CC1` the figure was 78.8%; with `CSc1nnc(Cn2c(=O)sc3ccccc32)n1CCc1ccccc1`, 97.2%.
With `CCOC(=O)CSc1nnc(CNC(=O)c2ccc([N+](=O)[O-])cc2)n1C` the figure was 105%.
For the compound `C#CCOCCOCCOCCNc1nc(N2CCN(C(=O)CCCCCCCCCCNC(=O)[C@@H]([C@H](C)O)n3cc(C)nn3)CC2)nc(N2CCN(C(=O)CCCCCCCCCCNC(=O)[C@@H]([C@H](C)O)n3cc(C)nn3)CC2)n1`, the “viability” value was 77.9%.
As for `Cc1ccccc1NC(=O)COC(=O)Cc1ccsc1`, the figure is 95.5%; as for `COc1ccc(S(=O)(=O)N2CCN(CCO)CC2)cc1-c1nnc2c3ccccc3c(C)nn12`, 105%; as for `Cc1cc(N2C(=O)CC(N3CCN(c4ccc(C(=O)c5cccs5)cc4)CC3)C2=O)no1` (centres undefined), 77%.
With `C/C(=N/OCO/N=C(/C)c1ccc(F)cc1)c1ccc(F)cc1` the figure was 115%; with `O=c1c(OC2OC(CO)C(O)C(O)C2OC2OC(CO)C(O)C(O)C2OC2OC(CO)C(O)C(O)C2O)c(-c2ccc(O)c(O)c2)oc2cc(O)cc(O)c12` (centres undefined), 81.7%; with `CCC(=O)Nc1ccc(C(=O)OCc2ccccc2Cl)cc1`, 121%.
As for `Cc1ccc(-n2c(=O)c3sccc3n(Cc3cc(=O)n4ccccc4n3)c2=O)cc1F`, the figure is 115%; as for `COc1ccc(Br)cc1/C=C/C(=O)Nc1ccc2ccccc2c1`, 79%; as for `CCOc1cc(/C=N\Nc2nc(Nc3ccccc3)nc(N3CCOCC3)n2)ccc1OC(=O)c1ccco1`, 72.7%.
Turning to `S=C(NCCc1ccccc1)N/N=C/c1cccc(Cl)c1Cl`, the “viability” value is 74.4%.
As for `c1ccc2c(c1)OCCc1c-2[nH]c2ccccc12`, the figure is 99.2%; as for `COC(=O)c1ccc(Cn2c(CN3CCOCC3)nc3ccccc3c2=O)o1`, 116%; as for `CCn1c(=NC(=O)c2ccco2)sc2cccc(F)c21`, 91.8%.
With `CC(=NCc1ccco1)C1=C(O)c2ccccc2C1=O` the figure was 99%.
As for `Cn1nnc(-c2ccc(OCc3ccccc3F)cc2)n1`, the figure is 96.7%; as for `CC/C(=N\Nc1ccc([N+](=O)[O-])cc1)c1ccccc1`, 112%; as for `COC(=O)c1cc2n3ccccc3c(C)c(-c3ccccc3)c-2c1C(=O)OC`, 92%.
On to `CCOc1ccc2nc(NC(=O)C(CCSC)NS(=O)(=O)c3cccs3)sc2c1` (centres undefined), for which the “viability” value is 96%.
For the compound `O=C(CSc1ccccn1)Nc1nc2c(ccc3ccccc32)s1`, the “viability” value is 85.2%.
With `Cc1ccc(-c2nc3c(c(=O)c4ccccc4n3C)c(=O)n2Cc2ccco2)cc1` the figure was 86.8%; with `COCCn1c(-c2cccc(Br)c2)nc2c(c(=O)c3ccccc3n2C)c1=O`, 81.5%; with `COc1ccc(Cn2c(-c3ccccc3C)nc3c(c(=O)c4ccccc4n3C)c2=O)cc1`, 99.4%.
As for `COCCn1c(-c2ccccc2Cl)nc2c(c(=O)c3ccccc3n2C)c1=O`, the figure is 74.5%.
As for `Nn1c(COc2ccccc2)nc2ccccc2c1=O`, the figure is 88.4%.
